Assay results as given in the supplement of paper PMC8387472.

Experiments:
Assay in all cases: fraction of edited reads among all mapped reads; higher = more Cas9 editing
Details in all cases: mESC; 2uM; 72 h treatment, harvest day 5
[1] = compound: Cc1cc(C)nc(SCC(=O)Nc2ncc(Cc3cccc4ccccc34)s2)n1
[2] = compound: Cc1ccc(C(=O)NCCCCCC(=O)Nc2ccccc2N)cc1
[3] = compound: Cc1cccc(CC(=O)N2CCc3c2ccc(-c2cn(C)c4ncnc(N)c24)c3F)n1
[4] = compound: NC(=O)c1ccc2nc(-c3ccc(Oc4ccc(Cl)cc4)cc3)[nH]c2c1 [Chk 2 inhibitor II (BML-277)]
Tucidinostat (Chidamide) = compound: Nc1cc(F)ccc1NC(=O)c1ccc(CNC(=O)/C=C/c2cccnc2)cc1 [Tucidinostat (Chidamide)]
Pemetrexed = compound: Nc1nc2[nH]cc(CCc3ccc(C(=O)N[C@@H](CCC(=O)O)C(=O)O)cc3)c2c(=O)[nH]1 [Pemetrexed]
[5] = compound: Nc1ncnc2c1c(-c1cnc3[nH]ccc3c1)nn2C1CCCC1
[6] = compound: O=C(c1cccc(Cl)c1F)N1CCN(Cc2cccc(Nc3nccs3)n2)CC1
Kenpaullone = compound: O=C1Cc2c([nH]c3ccc(Br)cc23)-c2ccccc2N1 [Kenpaullone]
Genistein = compound: O=c1c(-c2ccc(O)cc2)coc2cc(O)cc(O)c12 [Genistein]

Row | Target | fraction of edited reads among all mapped reads [1] | fraction of edited reads among all mapped reads [2] | fraction of edited reads among all mapped reads [3] | fraction of edited reads among all mapped reads [4] | fraction of edited reads among all mapped reads (Tucidinostat (Chidamide)) | fraction of edited reads among all mapped reads (Pemetrexed) | fraction of edited reads among all mapped reads [5] | fraction of edited reads among all mapped reads [6] | fraction of edited reads among all mapped reads (Kenpaullone) | fraction of edited reads among all mapped reads (Genistein)
1 | 20.0 (DMSO control at this site: 1-bp insertion 0.349, MH deletion 0.138, edited 0.084) TACAGGTGTAGACTGGTTACGTGGCTGCGGAATTGACTGGTTACGTGGCTGCGGAATTTTG | 0.152 | 0.0728 | 0.111 | 0.106 | 0.0826 | 0.0835 | 0.117 | 0.0574 | 0.232 | 0.125
2 | 1.0 (DMSO control at this site: 1-bp insertion 0.521, MH deletion 0.323, edited 0.141) GTGTCACAGTGCACGAGTGACGGGATAATGTGCTGACAGGTAATTGATAGGCTTCCAACTT | 0.243 | 0.141 | 0.218 | 0.174 | 0.14 | 0.132 | 0.176 | 0.112 | 0.33 | 0.159
3 | 7.0 (DMSO control at this site: 1-bp insertion 0.128, MH deletion 0.374, edited 0.098) TACTCAACCGAGACCTACGCGAACCGAAATCGTATGCCGGTGCGCAAGCAGGGCTGGCGTC | 0.173 | 0.0971 | 0.138 | 0.128 | 0.1 | 0.1 | 0.096 | 0.0816 | 0.195 | 0.124
4 | 43.0 (DMSO control at this site: 1-bp insertion 0.134, MH deletion 0.714, edited 0.104) AGTTTAACTTACTCCGGCCAAAAAAGAACTGCACCTCTGGAGCGGGTTAGTGGTGGTGGTA | 0.219 | 0.137 | 0.172 | 0.155 | 0.116 | 0.093 | 0.126 | 0.0909 | 0.271 | 0.179
5 | 23.0 AGAACAAAGCGCTCATATAACGATATGGGGGGTTATGGGGGGTTGAATTGCTTCAGCACGA | – | – | – | – | – | – | – | 0.94 | – | –
6 | 8.0 GCATGCGTGTTTTGGGACAATGTAGTATACATTTGGGAGGCTCTCAGCTTTTCCCAATAAA | 0.021 | – | – | – | 0.0159 | 0.0154 | 0.0205 | – | 0.0456 | –
7 | 25.0 (DMSO control at this site: 1-bp insertion 0.017, MH deletion 0.774, edited 0.143) GGGCCTGAATGGTGTGGACATCTACTCGCTGGTGAGCTGGTGACTGAAAACATTCAGTGGC | 0.278 | 0.159 | 0.228 | 0.194 | 0.14 | 0.16 | 0.15 | 0.109 | 0.31 | 0.203
8 | 35.0 (DMSO control at this site: 1-bp insertion 0.01, MH deletion 0.72, edited 0.098) CCACTTTTAGAGAGGGTGAAAATCATCAGTTATCATCAGGGCAACAAATTGCTTTCTCCTA | 0.179 | 0.117 | 0.147 | 0.122 | 0.0981 | 0.104 | 0.108 | 0.0696 | 0.209 | 0.151
9 | 18.0 (DMSO control at this site: 1-bp insertion 0.114, MH deletion 0.789, edited 0.094) GCGCAAGTGCATAAGTTTTTCTTAAGGCGTGCCTTTAAGGCGTGCCTTTGTCGGTCCTGGA | 0.155 | 0.0986 | 0.121 | 0.106 | 0.0855 | 0.0951 | 0.0956 | 0.0736 | 0.162 | 0.131
10 | 15.0 GCGCCTCCAATGACCCAGTGGGATCCTACTCCATAATGGGATCCTGGGGATTCCTCGCTCC | 0.136 | 0.0776 | – | – | 0.0802 | – | – | – | – | 0.132
11 | 3.0 (DMSO control at this site: 1-bp insertion 0.109, MH deletion 0.149, edited 0.09) TGCTAGCGCCCCCACAAAGCGGACCAGCCAGCACTATAGGGAATAAGGCCAACTTGCACCC | 0.162 | 0.0928 | 0.145 | 0.126 | 0.0815 | 0.12 | 0.0841 | 0.0816 | 0.193 | 0.13
12 | 5.0 (DMSO control at this site: 1-bp insertion 0.214, MH deletion 0.567, edited 0.105) CGCTGACCCGAGACCTACGCGAACCGAAATCGGCGACCGGTGCGCAAGCAGGGCTGGCGTC | 0.215 | 0.121 | 0.171 | 0.149 | 0.108 | 0.124 | 0.116 | 0.0928 | 0.248 | 0.157
13 | 42.0 (DMSO control at this site: 1-bp insertion 0.145, MH deletion 0.655, edited 0.132) GGGCTAAACCTATGAGCACAGTAGAACTAAGGGTGGGTGGTGTAGCTAAAGAACTTGACCA | 0.241 | 0.15 | 0.193 | 0.167 | 0.115 | 0.127 | 0.135 | 0.107 | 0.251 | 0.18
14 | 41.0 (DMSO control at this site: 1-bp insertion 0.022, MH deletion 0.754, edited 0.115) AAAGAGACAGCAGGTATGAATCCATCTTCCTGACCCTTGGGACCAGCCGGGGCAGTGAAGC | 0.227 | 0.138 | 0.172 | 0.157 | 0.121 | 0.12 | 0.113 | 0.0798 | 0.25 | 0.169
15 | 4.0 (DMSO control at this site: 1-bp insertion 0.146, MH deletion 0.523, edited 0.125) ACGCCTTAGTGCACGAGTGACGGGATAATGTGGTCTCAGGTAATTGATAGGCTTCCAACTT | 0.237 | 0.155 | 0.209 | 0.166 | 0.13 | 0.16 | 0.15 | 0.0959 | 0.306 | 0.175
16 | 26.0 (DMSO control at this site: 1-bp insertion 0.518, MH deletion 0.262, edited 0.026) AGGGCGCGCCCCACGCACTCTGCGGCAAGTCCCTCTGCGGCAAGTCCTCGGCCCGGAAGAC | 0.0413 | 0.0319 | 0.0384 | 0.0384 | 0.0295 | 0.0225 | 0.0266 | 0.0221 | 0.0413 | 0.0338
17 | 39.0 (DMSO control at this site: 1-bp insertion 0.328, MH deletion 0.371, edited 0.204) CTGCACAGTCACTTAGGATAGGAGAAGATGATGTATAGGGTTTAGTGGGAGATGTTGCAAG | 0.3 | 0.189 | 0.29 | 0.229 | 0.184 | 0.177 | 0.196 | 0.141 | 0.328 | 0.231
18 | 33.0 (DMSO control at this site: 1-bp insertion 0.008, MH deletion 0.771, edited 0.112) CATTAAGAGCAGCTGCCGGCCCCCAAGTGGACAGAGCTGGCCCTGCTGATTCAACAGTGCA | 0.187 | 0.109 | 0.168 | 0.147 | 0.108 | 0.111 | 0.108 | 0.0838 | 0.237 | 0.146
19 | 0.0 (DMSO control at this site: 1-bp insertion 0.463, MH deletion 0.339, edited 0.14) AGGATTACCGAGACCTACGCGAACCGAAATCGCTGTCCGGTGCGCAAGCAGGGCTGGCGTC | 0.241 | 0.152 | 0.222 | 0.17 | 0.139 | 0.149 | 0.173 | 0.122 | 0.329 | 0.187
